B2AR arrestin: recruits beta-arrestin to the human beta2-adrenergic receptor | P07550 | beta-arrestin recruitment to beta2AR, cell-based reporter | Potency, µM (series often up to 46.1 µM), inactives show at the highest dose activation, hits mostly activators | 330,000 compounds, 0.02% hits;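 also: potency is read from the fitted curve at half-maximal effect; 0% = DMSO controls and full agonism = EC100 isoproterenol or metaproterenol; nearly all actives have a fitted effect of over 65% in size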
Target sequence (P07550 whole entry, looked up): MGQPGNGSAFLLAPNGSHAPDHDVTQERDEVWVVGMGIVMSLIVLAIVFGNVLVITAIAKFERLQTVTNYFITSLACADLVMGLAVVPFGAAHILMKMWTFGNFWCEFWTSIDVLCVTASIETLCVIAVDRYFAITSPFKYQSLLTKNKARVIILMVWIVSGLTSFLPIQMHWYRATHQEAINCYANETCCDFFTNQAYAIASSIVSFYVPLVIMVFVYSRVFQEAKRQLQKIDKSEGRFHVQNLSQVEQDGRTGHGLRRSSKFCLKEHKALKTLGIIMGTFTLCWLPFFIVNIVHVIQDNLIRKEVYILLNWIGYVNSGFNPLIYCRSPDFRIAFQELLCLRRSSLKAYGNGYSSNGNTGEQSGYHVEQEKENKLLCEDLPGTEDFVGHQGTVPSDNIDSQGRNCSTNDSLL
ClpP mod: qHTS Assay for Activators of ClpP; AID 651965, 2013; ATP-dependent Clp protease proteolytic subunit (Bacillus subtilis (strain 168)), P80244; purified B. subtilis ClpP, FRET peptide cleavage, 20 min; 340,000 compounds, 1.9% hits; Potency, µM (series often up to 57.5 µM), without a hit: at the top dose activity change, negative = active; active = well fitted falling curve with a large enough effect; inconclusive = small, poorly fitted or top-dose-only effect; inactive = no such curve, though single readings can be large or run the other way; also: potency is read from the fitted curve at half-maximal effect; the source files actives as falling curves though it sought activators and does not explain the sign; nearly all actives have a fitted effect of over 65% in size
Target sequence (P80244 whole entry, looked up): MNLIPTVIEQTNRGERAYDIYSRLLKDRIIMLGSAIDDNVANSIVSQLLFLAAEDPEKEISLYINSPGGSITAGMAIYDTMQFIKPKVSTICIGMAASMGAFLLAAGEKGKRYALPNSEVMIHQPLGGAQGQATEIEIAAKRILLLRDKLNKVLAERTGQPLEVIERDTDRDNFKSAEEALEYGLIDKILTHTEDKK
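Purified B. subtilis ClpP, 10 microg/mL final in Tris/HCl pH8 with KCl, BSA, glycerol and Tween-20, cleaved an Abz/nitrotyrosine-quenched decapeptide. Fluorescence (ex 320, em 430) was read at 0 and 20 min at room temperature. Delta was normalized to 5.8 microM ADEP and DMSO/no-enzyme controls.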
p53 reactivation: restores transcriptional activity of mutant p53; AID 504706; H1299 p53-A138V BP100-luciferase reporter, luminescence, 24 h; 320,000 compounds, 0.063% hits; Potency, µM (doses to about 92.2 µM), inactives show at the top dose activity change, positive = activation, usual class: activators; also: potency is read from the fitted curve at half-maximal effect; % of control where 0% means no effect; nearly all actives have a fitted effect of over 45% in size
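H1299 (p53-null), stable ts p53-A138V + BP100-Luc; 1000 cells/well, Opti-MEM/10% FBS; cpd 4 pt, 1:5; 24 h, 37 deg C, 5% CO2; detection reagent 10 min RT; luminescence.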
Giardia killer: Giardia lamblia killing; Giardia lamblia trophozoite viability; activity change, % at 7.66 µM, hits read low; 340,000 compounds, 0.15% hits; AID 540267; in the data active = activity change below about -80%; inconclusive = between about -30% and that limit;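 also: parasites exposed to compound for two days anaerobically before the ATP read; % is scaled to controls: 0 for no effect and ±100 for the full control effect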
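Luminescence from cellular ATP indicates surviving trophozoites (100 cells/well) following 48 hrs anaerobic compound treatment at 37 deg C; signal develops 15-30 min at room temperature.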
uPA surface inh: cell surface uPA generation inhibition; cell surface uPA generation assay, qHTS; Potency, µM (top dose mostly 38.3 µM), inactives show at the top dose activity change, negative = inhibition, most hits filed as inhibitors; 330,000 compounds, 0.31% hits; active = well fitted inhibition curve with a large enough effect; inconclusive = small, poorly fitted or top-dose-only effect; inactive = no such curve, though single readings can be large or run the other way; tested in mouse RAW 264.7 cells; also: potency is read from the fitted curve at half-maximal effect; % is scaled to controls: 0 for no effect and ±100 for the full control effect; nearly all actives have a fitted effect of over 55% in size
Mito fusion yeast: blocks mitochondrial division or promotes mitochondrial fusion | AID 485298 | 320,000 compounds, 0.23% hits | S. cerevisiae fusion-defective mutant growth rescue, CellTiterGlo 48 h | Potency, µM (series often up to 46.1 µM), without a hit: at the top dose growth rescue (activation), most hits filed as activators; also: potency is read from the fitted curve at half-maximal effect; % of control where 0% means no effect; nearly all actives have a fitted effect of over 45% in size
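Luminescent cell viability in 1536-well qHTS format served as the measure of rescued growth in ts fusion-mutant S. cerevisiae cultured on non-fermentable YPEG for 48 hours at 37C.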
* marks the source's active call; other numbers are inactive results. An excerpt weighted towards active compounds, which were near 2.1% of everything screened. Unless noted, calls follow the shape of the dose curve; as a rule, active = well fitted curve in the direction sought with a large enough effect; inconclusive = small, poorly fitted or top-dose-only effect, or another doubt; inactive = no such curve, though single readings can be large; an effect the other way counts as inactive or inconclusive.

Results for CC(C)(C)CC(C)(C)Nc1c(-c2ccc(O)cc2)nc2cnccn12 ?
ClpP mod: 22.4µM*; Giardia killer: 10.0

What do the screens show for `O=C(NCc1ccccc1)Nc1cccn(Cc2ccccc2F)c1=O`?
B2AR arrestin: 4.2%; ClpP mod: 20µM*; p53 reactivation: 15.9%; Giardia killer: -5.4; uPA surface inh: inconclusive; Mito fusion yeast: -8.5%

How did COc1ccc(N/N=C/c2c(C(=O)O)ccc3ccccc23)cc1 do in these assays?
B2AR arrestin: 3.4%; ClpP mod: -1.4%; p53 reactivation: inconclusive; Giardia killer: 22.1; uPA surface inh: 10µM*; Mito fusion yeast: 0.6%

How did CSc1ccc(CNC(=O)CCn2ccc3cc(S(=O)(=O)N4CCC(C)CC4)ccc32)cc1 do in these assays?
ClpP mod: -3.7%

How did CCOc1ccc(-c2cn3ccccc3n2)cc1 do in these assays?
B2AR arrestin: -0.1%; p53 reactivation: -2.5%; Giardia killer: inconclusive; uPA surface inh: -10.0%; Mito fusion yeast: -9.2%

What do the screens show for `CN(C)c1ccc(N=Cc2cccc3ccccc23)cc1`?
ClpP mod: -5.6%

Results for CCOc1ccc(/C=C/c2ccnc3ccccc23)cc1OCC ?
ClpP mod: -10.4%

What do the screens show for `CCC(C)OC(=O)c1[nH]c2c(c1C)C(=O)CC(c1ccc(N(C)C)cc1)C2` (centres undefined)?
B2AR arrestin: -0.6%; ClpP mod: 0.9%; p53 reactivation: inconclusive; Giardia killer: -18.7; uPA surface inh: 10µM*; Mito fusion yeast: inconclusive

How did CN(C)C(=O)c1cn(-c2ccccc2)nc1-c1cc2ccccc2oc1=O do in these assays?
B2AR arrestin: 0.1%; p53 reactivation: -5.0%; Giardia killer: -6.4; uPA surface inh: 1.9%; Mito fusion yeast: 5.7%

Results for COc1ccc2cc(CCNS(=O)(=O)c3ccc(C)cc3)c(=O)[nH]c2c1 ?
ClpP mod: 4.1%

What do the screens show for `CCC1CCc2sc(C(=O)O)cc2C1` (centres undefined)?
B2AR arrestin: 0.3%; ClpP mod: -1.7%; p53 reactivation: -1.7%; Giardia killer: 7.9; uPA surface inh: 0.1%; Mito fusion yeast: -0.4%

Results for c1ccc(-c2cnc(-c3cccnc3)o2)cc1 ?
B2AR arrestin: -0.8%; ClpP mod: inconclusive; p53 reactivation: 25.1µM*; Giardia killer: -23.5; uPA surface inh: -4.9%; Mito fusion yeast: -2.2%

What do the screens show for `CC(C)c1cc(NCCN2CCOCC2)n2c(nc3ccccc32)c1C#N`?
ClpP mod: -5.1%; Giardia killer: -1.3; uPA surface inh: 3.7%

How did CC1CCc2c(sc3nnn(CC(=O)Nc4ccccc4Cl)c(=O)c23)C1 (centres undefined) do in these assays?
ClpP mod: -0.1%

What do the screens show for `C=CCn1cc(-c2cccc(Cl)c2)cc(C#N)c1=O`?
B2AR arrestin: -0.2%; ClpP mod: 28.2µM*; p53 reactivation: -5.4%; Giardia killer: 2.9; uPA surface inh: -8.5%; Mito fusion yeast: 1.8%

Results for CCOC(=O)c1ccc(S(=O)(=O)NCC(c2ccc(N(C)C)cc2)c2c[nH]c3ccccc23)cc1 (centres undefined) ?
B2AR arrestin: -0.9%; ClpP mod: 25.1µM*; p53 reactivation: -1.9%; Giardia killer: 10.4; uPA surface inh: 16.0%; Mito fusion yeast: 12.4%

Results for CCOc1ccccc1NC(=O)N1CCC2(CC1)Oc1ccccc1C(=O)N2Cc1ccccc1F ?
ClpP mod: 1.1%

Results for Cc1cccc(CNC(=O)c2ccc(N3Cc4ccccc4Oc4ncccc43)s2)c1 ?
ClpP mod: 28.2µM*

Results for Cc1cccc(-n2c(SCN3C(=O)c4ccccc4C3=O)nc3ccccc3c2=O)c1 ?
B2AR arrestin: -0.6%; p53 reactivation: -3.1%; Mito fusion yeast: 17.8%

What do the screens show for `O=C(N/N=C/c1ccc([N+](=O)[O-])o1)c1cc(-c2ccc(-c3ccccc3)cc2)nc2ccccc12`?
B2AR arrestin: -0.2%; p53 reactivation: -1.2%; Giardia killer: -97.6*; uPA surface inh: -17.4%; Mito fusion yeast: 1.7%

How did COc1ccccc1NC(C)C(=O)c1c(C)[nH]c2ccccc12 (centres undefined) do in these assays?
ClpP mod: 0.0%

How did CN1CC2(Cc3cc([N+](=O)[O-])ccc31)C(=O)OC(C)(C)OC2=O do in these assays?
ClpP mod: -0.2%; Giardia killer: -8.6

Results for Cc1ccc(-n2ncc(C(=O)NCc3ccccc3)c2C2CCN(C(=O)OC(C)(C)C)CC2)cc1 ?
ClpP mod: 0.1%

What do the screens show for `CN(C)S(=O)(=O)c1cccc(-c2cn3ccccc3n2)c1`?
B2AR arrestin: -1.0%; ClpP mod: inconclusive; p53 reactivation: 7.9%; Giardia killer: -16.6; uPA surface inh: 2.5%; Mito fusion yeast: 0.0%

How did Cc1ccn2c(Nc3ccc(F)cc3)c(-c3ccc(C)o3)nc2c1 do in these assays?
ClpP mod: -14.7%

Results for O=S(=O)(NC(=NC1CCCCC1)c1ccccc1F)c1ccccc1 ?
B2AR arrestin: 0.1%; p53 reactivation: 1.7%; Giardia killer: 12.4; uPA surface inh: 0.6%; Mito fusion yeast: 0.631µM*

Results for Clc1ccc(-c2cn3c(n2)-c2ccccc2C3)cc1Cl ?
B2AR arrestin: -0.3%; ClpP mod: -3.4%; Giardia killer: -9.5; uPA surface inh: 10µM*; Mito fusion yeast: inconclusive

Results for O=C(CN1CCN(Cc2ccc(F)cc2)C1=O)NCc1ccccc1 ?
ClpP mod: 0.0%

How did CCOc1ccccc1NC(=O)Cn1cc(C(=O)c2ccc(Cl)cc2)c(=O)c2ccc(C)nc21 do in these assays?
ClpP mod: 0.7%

How did Cc1ccc(C(=O)C(c2ccccc2)N2Cc3ccccc3C2=N)cc1 (centres undefined) do in these assays?
B2AR arrestin: -2.1%; ClpP mod: 3.16µM*; p53 reactivation: -2.7%; Giardia killer: -6.7; uPA surface inh: -16.1%; Mito fusion yeast: inconclusive

Results for CCNC(=O)c1cnc2sc(N3CCCCCC3)nn2c1=O ?
ClpP mod: 11.2µM*

Results for Cc1ccc2c(c1)[nH]c1c(=O)n(CCCN3CCOCC3)cnc12 ?
B2AR arrestin: -0.6%; ClpP mod: 28.2µM*; p53 reactivation: 4.9%; Giardia killer: 14.1; uPA surface inh: -1.4%; Mito fusion yeast: 0.8%

Source: PubChem BioAssay
